# Screening results deposited in PubChem by National Center for Advancing Translational Sciences (NCATS).
# FBPA Giardia inh: inhibitors of Giardia lamblia fructose-1,6-bisphosphate aldolase. 290,000 compounds, 0.71% hits. purified Giardia FBPA. Potency, µM (top dose mostly 59.6 µM), for inactives: top-dose activity, negative = inhibition, usual class: inhibitors. A8B2U2; further: potency means the concentration at half of the fitted maximal effect; on the % scale 0 is the no-effect control and ±100 the full control effect; nearly all actives have a fitted effect of over 55% in size
# Target sequence (A8B2U2 whole entry, looked up): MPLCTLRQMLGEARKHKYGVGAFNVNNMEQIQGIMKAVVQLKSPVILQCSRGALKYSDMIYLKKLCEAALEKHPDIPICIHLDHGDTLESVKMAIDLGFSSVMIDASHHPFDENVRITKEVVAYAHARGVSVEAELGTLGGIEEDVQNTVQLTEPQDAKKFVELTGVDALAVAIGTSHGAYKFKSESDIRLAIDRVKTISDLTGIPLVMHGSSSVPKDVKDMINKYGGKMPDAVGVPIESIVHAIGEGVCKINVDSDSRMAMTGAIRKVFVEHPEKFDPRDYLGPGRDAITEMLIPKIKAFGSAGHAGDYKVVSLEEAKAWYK
#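 40 nM FBPA preincubated 10 min at RT with compound (up to 57.5 uM final), then substrate plus GAPDH/TPI/NAD/arsenate coupling and diaphorase/resazurin added. Fluorescence read after 20 min at RT, 525/598 nm.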
# CHX counter: counter-screen for Shiga toxin inhibitors: cycloheximide protein synthesis inhibition. max response, %. cell reporter, cycloheximide protein synthesis inhibition counterscreen. AID 2314. 300,000 compounds, 12% hits; in the data active means max response mostly above about 13%, no sharp cut-off; inactive means mostly below about 14%; further: read at 38.3 µM for the half of the compounds with a filed dose; 0% is about no effect
# LmPK inhibitor: blocks Leishmania mexicana pyruvate kinase activity; Potency, µM (series often up to 57.5 µM), for the others: at the highest dose activity change, negative = inhibition, actives largely listed as inhibitors; AID 1721; 290,000 compounds, 0.37% hits; purified LmPK, Kinase-Glo ATP luminescence, 1 h; Q27686; further: potency means the concentration at half of the fitted maximal effect; on the % scale 0 is the no-effect control and ±100 the full control effect
#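 In 50 mM imidazole pH 7.2 with 7 mM MgCl2, LmPK (0.1 nM) turned over PEP (0.5 mM) and ADP (0.1 mM) for 1 h at room temperature. Luciferase read-out of ATP.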
# RE007 growth inh: less growth of the S. pombe RE007 Vpr strain; S. pombe RE007 Vpr strain, BacTiter-Glo ATP luminescence, 24 h; 360,000 compounds, 0.21% hits; AID 651644; Potency, µM (doses to about 92.2 µM), without a hit: top-dose activity change, negative = less growth, usual class: inhibitors; active means well fitted falling curve with a large enough effect; inconclusive means small, poorly fitted or top-dose-only effect; inactive means no such curve, though single readings can be large or run the other way; further: potency means the concentration at half of the fitted maximal effect; on the % scale 0 is the no-effect control and ±100 the full control effect; nearly all actives have a fitted effect of over 50% in size
#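 Fission yeast RE007 carrying one integrated HIV-1 vpr copy, seeded at OD 0.01 in PMG+AL medium with 23 nL pinned compound. Grown 24 h at 30 degrees; viability read by BacTiter-Glo luminescence after 5 min.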
# Tb PYK inh: T. brucei pyruvate kinase inhibition | TbPYK enzyme, Kinase-Glo Plus ATP luminescence, 45 min | Potency, µM (highest dose often 76.8 µM), for inactives: top-dose activity, negative = inhibition, hits mostly inhibitors | 410,000 compounds, 0.12% hits; further: potency means the concentration at half of the fitted maximal effect; on the % scale 0 is the no-effect control and ±100 the full control effect; nearly all actives have a fitted effect of over 50% in size
#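 Luminescence from Kinase-Glo Plus, added after a 45-minute room-temperature reaction, served as the end-point read-out. The enzyme and substrate were preincubated with compound before ADP (130 uM final) initiated turnover. Concentration-effect curves came from normalized qHTS data.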
# Shiga toxin inh: Shiga toxin inhibition; Vero cells, Shiga toxin protein synthesis inhibition reporter; inhibition, % at 38.7 µM; 290,000 compounds, 9.2% hits; in the data active means inhibition mostly above about 28%, no sharp cut-off; inactive means mostly below about 43%; further: 0% is about no effect
# * hit, by the source's call; u = inconclusive; x = no result shown; [ ] = dose if it differs, or a comment. Shown is part of a subset that was picked to be rich in hits. Unless noted, the call rests on the fitted dose curve; in most records, active means well fitted curve in the direction sought with a large enough effect; inconclusive means small, poorly fitted or top-dose-only effect, or another doubt; inactive means no such curve, though single readings can be large; an effect the other way counts as inactive or inconclusive.
SMILES,FBPA Giardia inh,CHX counter,LmPK inhibitor,RE007 growth inh,Tb PYK inh,Shiga toxin inh
Cc1c(CC(=O)O)c(=O)oc2cc3c(cc12)CCC(C)(C)O3,0%,-2,1%,-3%,0%,-5
CCC(=O)Nc1c(C(=O)Nc2cccc(OC)c2)oc2ccccc12,-8%,18*,2%,-10%,-2%,37
Cc1cc(O)c(/C=N/Nc2ccccc2Cl)c(=O)o1,-13%,22*,-17%,151%,6%,24
O=C(CCN1C(=O)c2ccccc2C1=O)Nc1ccc(-c2cn3ccsc3n2)cc1,9%,33*,1%,3%,-10%,52*
C/C(=N/Nc1ccccc1[N+](=O)[O-])c1ccc([N+](=O)[O-])cc1,3%,-8,2%,3%,1%,-7
COCCNC(=O)c1ccc2nc(CCc3ccccc3)oc2c1,x,x,x,x,-2%,x
COc1ccc(-c2cc3ccccc3oc2=O)cc1,x,x,x,-23%,-1%,x
Cc1ccc(SCc2nc3ccccc3[nH]2)cc1,0%,45*,-27%,-10%,-1%,130*
COc1ccc(CC(=O)Nc2nnc(C(C)C)s2)cc1,5%,19*,4%,-4%,-6%,29
O=C(NC(Cc1ccccc1)C(=O)O)/C(=C\c1ccco1)NC(=O)c1ccco1 (stereo not drawn),-1%,19*,3%,3%,-13%,18
CSc1ccccc1OCc1cc(C(=O)N2CCC[C@H]2C(N)=O)no1,12%,18,1%,0%,-7%,28
Cc1nc2ccccc2c(=O)n1/N=C/c1ccccc1F,17%,52*,-2%,12%,0%,105*
COC(=O)c1ccc(CSc2nnc(NCc3ccccc3)s2)o1,2%,-3,10%,11%,-17%,16
C/C(=N/OC(=O)c1c(F)cccc1F)c1nccs1,0%,6,13µM*,-12%,-21%,-4
CCOC(=O)C(=O)CC(=O)c1ccc2c(c1)OCCO2,-14%,30*,-4%,8%,2%,51
Cc1c(C(=O)N(C)C)sc2c1c(=O)n(-c1ccc(Cl)c(Cl)c1)c(=O)n2CC(=O)N1CCCCC1C (stereo not drawn),x,x,x,x,-2%,x
CCOc1ccc(C(=O)Nc2cccc(C(=O)O)c2C)cc1Cl,29%,31*,-10%,-3%,-13%,66*
Cn1c(-c2ccncc2)nc2ccccc21,11%,1,5%,-2%,-2%,x
COC(=O)c1c(C)[nH]c(C(=O)CSc2ccc(Cl)cc2)c1C,-5%,30*,0%,18%,-11%,42
N=c1oc2ccccc2cc1C(=O)Nc1ccc(F)cc1,-3%,29*,-22%,9%,-6%,92*
CCc1ccccc1NC(=O)Cn1nnc(C(=O)NCc2ccco2)c1N,x,x,x,x,5%,x
Cc1ccc(-c2nnc(SCC#CCOC(=O)c3cccs3)o2)cc1,-10%,8.6*,1%,3%,-1%,39
O=C(OCC#CCSc1nnc(-c2ccc(Br)cc2)o1)c1cccs1,-9%,13,-4%,-13%,6%,37
c1ccc2[nH]c(CCCc3nc4ccccc4[nH]3)nc2c1,-22%,-2,-2%,-4%,-7%,-5
O=C(NCC1CCCO1)c1c[nH]c2ccc(S(=O)(=O)Nc3cccc(C(F)(F)F)c3)cc2c1=O (stereo not drawn),x,x,x,x,-2%,x
SMILES,FBPA Giardia inh,CHX counter,LmPK inhibitor,RE007 growth inh,Tb PYK inh,Shiga toxin inh
COc1ccc(C(=O)Nc2ccc3nc(C)sc3c2)cc1OC,-1%,31*,-2%,u,1%,84
C/C(=C\C(=S)Nc1ccccc1)Nc1ccccc1,u,-6,-1%,-22%,-8%,-10
COc1ccc(-c2nc3c(c(SCC(=O)N4CCCCC4)n2)Cc2c(CO)cnc(C)c2O3)cc1,x,x,x,x,-4%,x
Cc1ccnc(NCc2cccc3ccccc23)c1,u,11,-1%,-6%,-2%,-1
O=C1NC(c2cccnc2)Nc2sc3c(c21)CCCC3 (stereo not drawn),-21%,33*,0%,-13%,-18%,61*
CC1CCCC(C)N1C(=O)C1CC(c2ccc(F)cc2)=NO1 (stereo not drawn),0%,20*,-2%,12%,-8%,48*
COC(=O)c1ccc(N2C(=O)Cc3cc(OC)c(OC)cc3C2c2ccc(F)cc2)cc1 (stereo not drawn),x,x,x,x,-10%,x
